This note sets out measurements from the supplement of paper PMC7156485.

Counter-ions that a name gives are not always drawn. ± gives the standard deviation of the averaged measurements.
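Also: TDF denotes transformed human dermal fibroblasts of mesenchymal origin.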

The test concerns HCC1569. The test is described as follows: cell number relative to DMSO (% of DMSO); higher = more cells (less growth inhibition / toxicity). The conditions noted are these: concentration: 10 µM; 24 h. An outline of the steps: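 In 384-well plates holding 800 HCC1569 or TDF cells per well in RPMI with 10% FBS, compounds were tested at 10 µM for 24 h at 37 °C in triplicate. Fixation used 3.7% formaldehyde. Staining used a rabbit anti-H1.0 antibody with an AlexaFluor 647 secondary, plus DAPI. Each value, H1.0 nuclear intensity or cell number, is a median of replicates shown as percent of the plate control, and HCC1569 values were smoothed for positional effects.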
`CC1OC(Oc2c(-c3ccc(O)c(O)c3)oc3cc(O)cc(O)c3c2=O)C(O)C(O)C1O` (stereo not given) [Quercitrin]: the cell number is 97.5.
The value for `CC(N)C1CCC(C(=O)Nc2ccncc2)CC1.Cl.Cl.O` (stereo not given) was 109; that for `CCCC(=O)O[C@]1(C(=O)CO)CC[C@H]2[C@@H]3CCC4=CC(=O)CC[C@]4(C)[C@H]3[C@@H](O)C[C@@]21C` [(11beta)-11,21-dihydroxy-3,20-dioxopregn-4-en-17-yl butyrate] was 97.4.
The value for `COC(=O)c1c(C)[nH]c(C)c1C(=O)c1ccccc1Cc1ccccc1` was 102; that for `Br.Br.N=C(N)SCCc1ccc(CCSC(=N)N)cc1` [1,4-PBIT dihydrobromide] was 96.8; that for `CCCCCCCCCCC(=O)O` [Undecanoic acid] was 104.
For `CCCCOC(=O)NS(=O)(=O)c1sc(CC(C)C)cc1-c1ccc(Cn2c(CC)nc3c(C)cc(C)nc32)cc1` the value was 99.7; for `Cc1cc(CS(=O)(=O)c2ccccc2)cc(OCc2ccc(CN3CCC[C@@H]3CO)cc2)c1` [PF-543 hydrochloride], 95.8.
On to `CN1CCN(CCCN2c3ccccc3Sc3ccc(C(F)(F)F)cc32)CC1.Cl.Cl` [Trifluoperazine dihydrochloride], for which the cell number amounted to 87.3.
`CC1=C(CC(=O)O)c2cc(F)ccc2C1=Cc1ccc(S(C)(=O)=O)cc1` [Sulindac sulfone]: the cell number came to 104.
The value for `COC1C=COC2(C)Oc3c(C)c(O)c4c(O)c(cc([O-])c4c3C2=O)NC(=O)C(C)=CC=CC(C)C(O)C(C)C(O)C(C)C(OC(C)=O)C1C.[Na+]` (stereo not given) was 103; that for `COC(=O)C1C(O)CCC2CN3CCc4c([nH]c5ccccc45)C3CC21` (stereo not given) [Corynanthine] was 106; that for `CC(N=C(NC#N)Nc1ccncc1)C(C)(C)C` (stereo not given) [Pinacidil] was 103 ± 2.5.
`Nc1nc(=O)c2ncn(COC(CO)CO)c2[nH]1` [Ganciclovir] returned a cell number of 105 ± 4.
In the case of `O=C(NCCO[N+](=O)[O-])c1cccnc1` [Nicorandil], the cell number is 102.
The molecule `Cc1c(C)c2c(c(C)c1O)CCC(C)(C(=O)O)O2` (stereo not given) [Trolox] had a cell number of 101.
The value for `CC[n+]1c(C=CN(C)c2ccccc2)n(-c2ccccc2)c2ccc(-c3nc4ccccc4s3)cc21.[I-]` [Akt Inhibitor IV] was 38.7; that for `CC(=O)CC/C=C(\C)CC/C=C(\C)CC/C=C(\C)CCC=C(C)C` was 100; that for `O=c1[nH]ccc2c(S(=O)(=O)N3CCCNCC3)cccc12` was 106.
The value for `NC1CCCCC1N.O=C([O-])C(=O)[O-].[Pt+2]` (stereo not given) [Oxaliplatin] was 87.5 ± 5.5; that for `CC(C)NCC(O)c1ccc(O)c(O)c1.O=C(O)C(O)C(O)C(=O)O` (stereo not drawn) [R(-)-Isoproterenol (+)-bitartrate] was 99.2; that for `CCCCCC=CCC=CCCCCCCCCCC(=O)O` [Eicosadienoic acid] was 103 ± 1.2.
`CCCCCCCCCCCC=CCC=CCCCC(=O)O` [Eicosa-5,8-dienoic acid (20:2 n-12)] came in with a cell number of 101.
For `Cc1ccc(C)c(-c2cc(C(F)(F)F)nn2-c2ccc(S(N)(=O)=O)cc2)c1` the value was 101; for `COc1ccc2[nH]cc(CCNC(C)=O)c2c1` [Melatonin], 101 ± 3.5; for `Cl.O.O=C(O)CN(CCN(CC(=O)O)Cc1ccccc1O)Cc1ccccc1O`, 105.
For `O=C1CSc2ccccc2N1Cc1cccc(C(F)(F)F)c1` [4-[3-(trifluoromethyl)benzyl]-2H-1,4-benzothiazin-3(4H)-one] the value was 102.
Turning to `CC(C)(C)c1nc2c3cc[nH]c(=O)c3c3cc(F)ccc3c2[nH]1` [JAK Inhibitor I], the cell number is 99.8.
Molecule `CC1(C)NC(=O)N(c2ccc([N+](=O)[O-])c(C(F)(F)F)c2)C1=O` [Nilutamide] gave a cell number of 101.
Regarding `COc1c(N2CCNC(C)C2)c(F)cc2c(=O)c(C(=O)O)cn(C3CC3)c12` (stereo not given) [Gatifloxacin], the cell number amounted to 101.
Molecule `Cc1nc(C(=O)N2CCC[C@H]2Cc2nnc(-c3ccccc3)o2)c(-c2ccccc2F)s1` yielded a cell number of 96.3.
For the molecule `Cc1ccc(NC(=O)c2ccc(CN3CCN(C)CC3)cc2)cc1Nc1nccc(-c2cccnc2)n1` [Imatinib], the cell number turned out to be 101.
The value for `CC(C)=CCCC(C)=CCCC(C)=CCCC(C)=CCCC(C)=CCCC(C)=CCCC(C)=CCCC(C)=CCCC(C)=CCO` [Solanesol] was 104.
The value for `COc1cc(C(=O)OC2CC(C)=CCCC(C)=CC(O)C2C(C)C)ccc1O` (stereo not given) [Tschimganidin] was 102.
The value for `COc1cc(/C=C/C(=O)O)ccc1O` [Ferulic acid] was 102; that for `CC(=O)N1CCN(C(=O)/C=C/c2ccc(Sc3ccccc3C(C)C)c([N+](=O)[O-])c2)CC1` was 82.5.
For the molecule `CC1CC2OC2C=CC=CC(=O)Cc2c(Cl)c(O)cc(O)c2C(=O)O1` (stereo not given) [Radicicol], the cell number was determined as 66.2.
The value for `CNC(=O)c1cc(Oc2ccc(NC(=O)Nc3ccc(Cl)c(C(F)(F)F)c3)cc2)ccn1` [Sorafenib] was 45.9; that for `COc1cc2ncnc(Nc3ccc(F)c(Cl)c3)c2cc1OCCCN1CCOCC1` was 80.2; that for `NC1CONC1=O` (racemic) [DL-Cycloserine] was 101.
